Reference: PubChem BioAssay (NCATS)
Entries with a potency or affinity are not part of this list. A number with no mark means an inactive call. The rule behind the calls is not given here.

Conditions: Ebola virus entry assay, green fluorescence channel
Note: 0% is about no effect.

Row | Structure (SMILES) | efficacy
1 | O=c1cc[nH]c(=S)[nH]1 | 12.4%
2 | Cc1cc(NS(=O)(=O)c2ccc(N)cc2)nc(C)n1 | -28.1%
3 | Oc1cccc(O)c1 | -18.5%
4 | CCCOC(=O)c1ccccc1 | 17.4%
5 | COc1cc(/C=C/C(N)=O)cc(OC)c1OC | -22.5%
6 | Cc1ccccc1OCC(O)CO (centres undefined) | 25.5%
7 | CC(C)(Sc1cc(C(C)(C)C)c(O)c(C(C)(C)C)c1)Sc1cc(C(C)(C)C)c(O)c(C(C)(C)C)c1 | -17.7%
8 | Cc1c(I)c(=O)n(-c2ccccc2)n1C | -23.5%
9 | CCN(CC)CCOC(=O)c1ccc(N)cc1 | -27.3%
10 | CN1CC[C@]23c4c5ccc(O)c4O[C@H]2[C@@H](O)C=C[C@H]3[C@H]1C5 | 19.5%
11 | NC(=O)CS(=O)C(c1ccccc1)c1ccccc1 (centres undefined) | -20.1%
12 | CC(=O)OCC(=O)[C@H]1CC[C@H]2[C@@H]3CCC4=CC(=O)CC[C@]4(C)[C@H]3CC[C@]12C | -27%
13 | O=C1c2ccccc2C(=O)c2ccccc21 | 11.2%
14 | CC1(C)OC(=O)NC1=O | 15.4%
15 | NCCS(=O)(=O)O | 39.2%
16 | CC(C)(N)Cc1ccccc1Cl | 18%
17 | C[C@@H](O)[C@H]1C(=O)N2C(C(=O)O)=C(SCCN=CN)C[C@H]12 | 21.9%
18 | CN1CCC(O)(c2ccc(F)cc2)C(C(=O)c2ccc(F)cc2)C1 (centres undefined) | 22.6%
19 | Cc1ccc(C(=O)c2ccc(CC(=O)O)n2C)cc1 | 11.5%
20 | CN=C(NC#N)Nc1ccc(C2=NNC(=O)CC2C)cc1 (centres undefined) | -19.1%

Row | Structure (SMILES) | efficacy
21 | COc1ccccc1OCC(O)CO (centres undefined) | 12%
22 | ClCCN1CCCC1 | -44.4%
23 | NS(=O)(=O)c1ccc(C(=O)O)cc1 | 11%
24 | CC(C)(C)c1cc(C=O)cc(C(C)(C)C)c1O | 23.6%
25 | CCN(CC)C(=O)[C@@H]1C=C2c3cccc4[nH]cc(c34)C[C@H]2N(C)C1 | 49.3%
26 | CC(=O)c1cc2ccccc2s1 | -31.8%
27 | CC(=O)Oc1cccc2c1C(=O)c1c(OC(C)=O)cc(C(=O)O)cc1C2=O | -17.1%
28 | CCCCC(CC)COC(=O)c1ccccc1O (centres undefined) | -34.1%
29 | CN1C(=O)NC(=O)C(C)(C2=CCCCC2)C1=O (centres undefined) | 10.3%
30 | CCCC(O)C(CC)CO (centres undefined) | 14.1%
31 | Cc1cccc(C)c1NC(=O)c1cc(S(N)(=O)=O)c(Cl)cc1O | -19.2%
32 | C[C@]12CC[C@H]3[C@@H](CCC4=CC(=O)CC[C@@H]43)[C@@H]1CC[C@@H]2OC(=O)CCC1CCCCC1 | -18.4%
33 | COC1CC(=C(c2cccs2)c2cccs2)C[N+](C)(C)C1 (centres undefined) | 18.8%
34 | C[C@@H]1CN(c2c(F)c(F)c3c(=O)c(C(=O)O)cn(C4CC4)c3c2F)C[C@H](C)N1 | -15.7%
35 | CCC(C)(CN(C)C)OC(=O)c1ccccc1 (centres undefined) | 37.4%
36 | COc1ccc(-c2cc(=O)c3c(O)cc(O[C@@H]4O[C@H](CO[C@@H]5O[C@@H](C)[C@H](O)[C@@H](O)[C@H]5O)[C@@H](O)[C@H](O)[C@H]4O)cc3o2)cc1O | -6.57%
37 | COc1cc(C)c(Cc2cnc(N)nc2N)cc1OC | -5.94%
38 | CCc1cc2c(s1)-n1c(C)nnc1CN=C2c1ccccc1Cl | 22%
39 | CN1C(C)(C)CCCC1(C)C | 14.2%
